Assay outcomes: PubChem, National Center for Advancing Translational Sciences (NCATS)
KB-V1 cytotox: KB-V1 MDR subline cytotoxicity | KB-V1 MDR cells viability, CellTiter-Glo, 72 h | Potency, µM (titrated, usually from 46.1 µM), most hits filed as cytotoxic | hit rate 3.4% among 400,000; note: potency is the fitted concentration of half-maximal effect; nearly all actives have a fitted effect of over 60% in size
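Cytotoxicity via CellTiter-Glo luminescence after 72 h compound exposure at 37 degrees C. Cells: drug-selected KB-V1 line, DMEM phenol-red free plus 10% FBS. Compounds tested at multiple concentrations; normalized data fitted to concentration-effect curves.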
Giardia kill: Giardia lamblia killing. Giardia lamblia trophozoite viability. activity change, % at 7.66 µM, hits read low. hit rate 0.15% among 340,000. AID 540267; in the data active = activity change below about -80%; inconclusive = between about -30% and that limit;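 note: parasites exposed to compound for two days anaerobically before the ATP read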
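Trophozoites 100 cells/well + cpd; 48 hrs, 37 deg C, anaerobic. ATPLite 1-Step added, 15-30 min RT, luminescence read (ATP-based viability).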
Nrf2 inh: Nrf2 pathway inhibition. A549 ARE-Fluc reporter, luciferase luminescence, 18-24 h. hit rate 2.1% among 360,000. Potency, µM (series often up to 46 µM), for the others: top-dose activity change, negative = inhibition, hits mostly inhibitors; note: potency is the fitted concentration of half-maximal effect; nearly all actives have a fitted effect of over 60% in size
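A549 ARE_Fluc cells, 5000/well, 5% FBS OPTI-MEM; compounds in dose-response, 18-24 h at 37 °C/5% CO2; CellTiter-Fluor viability read (Ex 405/Em 525), then BugLite luciferase luminescence = Nrf2 activity.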
KB-3-1 tox: kills parental KB-3-1 adenocarcinoma cells; KB-3-1 viability, CellTiter-Glo ATP luminescence, 72 h; Potency, µM (highest dose often 46.1 µM), usual class: cytotoxic; hit rate 1.4% among 400,000; note: potency is the fitted concentration of half-maximal effect; nearly all actives have a fitted effect of over 60% in size
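Multi-concentration cytotoxicity screen in KB-3-1 cells grown in DMEM lacking phenol red with 10% FBS. After 72 h at 37 °C with compound, ATP-dependent luminescence was recorded.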
A549 viability: counter-screen for Nrf2 inhibitors: cytotoxicity in A549 cells; A549 ARE-Fluc cells, CellTiter-Fluor viability, 18-24 h; Potency, µM (highest dose often 46 µM), for inactives: top-dose activity change, negative = cytotoxicity, usual class: inhibitors; hit rate 0.16% among 390,000; AID 504648; note: potency is the fitted concentration of half-maximal effect
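A549 ARE_Fluc cells in 5% FBS OPTI-MEM were exposed to compounds in concentration-response for 18-24 h at 37 deg C. Viability was read by CellTiter-Fluor fluorescence (Ex 405/Em 525) after 30 min, before the luciferase read.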
PI4K2A inh: inhibitors of human PI4K2A; Q9BTU6; activity change, negative = inhibition, % at 76.9 µM; hit rate 0.13% among 420,000; purified PI4K2A, ADP-Glo luminescence, 1 h; stronger effect = lower value; in the data active = activity change below about -50%; inconclusive = mostly about -30% to -49%;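 note: -100% = wells without enzyme as full effect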
Target sequence (Q9BTU6 whole entry, looked up): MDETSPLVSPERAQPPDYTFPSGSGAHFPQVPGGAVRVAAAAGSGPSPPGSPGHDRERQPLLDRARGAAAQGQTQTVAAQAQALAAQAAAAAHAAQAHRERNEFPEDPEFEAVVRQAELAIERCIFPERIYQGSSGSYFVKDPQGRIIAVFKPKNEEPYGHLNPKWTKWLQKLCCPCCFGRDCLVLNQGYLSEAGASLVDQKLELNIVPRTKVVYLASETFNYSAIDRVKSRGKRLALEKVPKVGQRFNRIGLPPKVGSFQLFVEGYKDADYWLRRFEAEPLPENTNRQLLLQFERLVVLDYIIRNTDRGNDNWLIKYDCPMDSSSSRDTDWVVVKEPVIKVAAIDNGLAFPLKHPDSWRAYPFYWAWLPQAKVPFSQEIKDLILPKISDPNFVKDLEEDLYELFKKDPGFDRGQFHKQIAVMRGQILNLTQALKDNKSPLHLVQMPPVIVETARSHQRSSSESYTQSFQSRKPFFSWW
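In this quantitative HTS, ADP production by PI4K2A was quantified luminescently after 1 h at ambient temperature; 100 microM adenosine served as plate-quality control.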
* marks the source's active call; other numbers are inactive results; i = inactive; ? = inconclusive; nt = not tested or not shown; [ ] = another dose, or the depositor's remark. In the library only some 5.7% were active in any assay of this set; here they are far more common. Unless noted, calls come from the whole dose curve; as a rule, active = well fitted curve in the direction sought with a large enough effect; inconclusive = small, poorly fitted or top-dose-only effect, or another doubt; inactive = no such curve, though single readings can be large; an effect the other way counts as inactive or inconclusive. Unless noted, % is set by controls: 0 for no effect and ±100 for the full control effect.

SMILES	KB-V1 cytotox	Giardia kill	Nrf2 inh	KB-3-1 tox	A549 viability	PI4K2A inh
Cc1cccc2sc(N(CCCN(C)C)C(=O)CCc3ccccc3)nc12	16µM*	8	?	?	?	2
CC1=C(C(=O)Nc2cc(Cl)ccc2C)C(c2ccccc2F)n2ncnc2N1 (stereo not drawn)	18µM*	nt	nt	i	9%	-11
Cc1cc(NC(=O)CC(C)(C)C)nc2c1c(=O)oc1ccccc12	i	-12	8%	i	2%	0
O=C(C#Cc1ccccc1)Nc1ccc(F)cc1	i	20	-26%	?	-5%	-3
O=C(Nc1ccc(NC(=O)c2cccs2)cc1)c1cccs1	i	10	-15%	i	-23%	-1
CC(=O)CC[C@H]1CC[C@]2(CCCN(S(=O)(=O)C3CCCCC3)C2)O1	nt	nt	nt	nt	nt	7
O=C(CCl)Nc1ccc(C(=O)NCC2COc3ccccc3O2)cc1 (stereo not drawn)	nt	nt	nt	nt	nt	-4
COc1cc(SC)ccc1C(=O)N1CCN(Cc2ccc3c(c2)OCO3)CC1	?	?	15µM*	?	-3%	1
CCOC(=O)N/N=C\c1ccc([N+](=O)[O-])o1	?	-95*	9%	i	-2%	1
CCN(CC)S(=O)(=O)c1ccc(OC)c(NC(=S)Nc2ccc(C)c(C)c2)c1	18µM*	-10	-10%	i	-7%	0
Cn1c(-c2ccccc2)cc2c3no[n+]([O-])c3ccc21	?	-24	?	3.7µM*	?	-19
NC(N)=N/N=C/c1ccc2cccc(OCc3ccccc3)c2n1	i	4	-28%	16µM*	-11%	-1
O=C1C(C2=C(O)c3ccccc3C2=O)=Nc2ccccc21	7.3µM*	5	?	?	nt	-11
c1ccc(CSc2nc3ncccc3[nH]2)cc1	nt	nt	29%	nt	6%	-9
Cn1cccc1Cc1nnc(SCC(=O)N2CCN(c3ccccc3)CC2)n1-c1ccc(F)cc1	12µM*	3	-4%	i	0%	-2
Cc1sc(NC(=O)c2ccco2)c(C(c2ccncc2)N2CCOCC2)c1C (stereo not drawn)	i	-7	-16%	i	1%	0
COc1ccc(CCn2c3c(c(=O)[nH]c2=S)CN(CC(C)C)CN3)cc1OC	nt	11	-23%	nt	3%	nt
CN(C)c1ccc(C(=C2C=CC(=[N+](C)C)C=C2)c2ccc(N(C)C)cc2)cc1	i	nt	nt	2.6µM*	nt	-59*
COc1ccc(C(=O)Nc2cccc(C(=O)N3CCCC3)c2)cc1	21µM*	-3	7%	i	-13%	-1
Cc1cc(C)n(-c2ccc(C(=O)Nc3cccc(S(=O)(=O)N(C)C)c3)cc2)n1	?	11	18µM*	?	-15%	2
Cc1cc(-c2ccc(C)c(S(=O)(=O)N3CCC(C)CC3)c2)on1	?	nt	?	i	13%	0
CN(C)c1nc(NNC(=O)c2ccccc2)nc(N(C)C)n1	8.2µM*	-1	7%	i	1%	6
CCOc1ccc(-c2cn3ccccc3n2)cc1	?	?	?	?	17%	-52*
O=C(Nc1cccnc1)c1ccc([N+](=O)[O-])s1	i	-87*	?	?	-15%	4
C/C(=N/NC(N)=S)c1ccc(Br)s1	8.2µM*	-22	?	?	-4%	3
SMILES	KB-V1 cytotox	Giardia kill	Nrf2 inh	KB-3-1 tox	A549 viability	PI4K2A inh
CC(C)CNC(=S)NNC(=O)c1csc2ccccc12	15µM*	-18	-24%	i	-2%	7
CCNc1cc(N2CCN(S(=O)(=O)c3ccc4c(c3)CCCC4)CC2)ccc1[N+](=O)[O-]	1.5µM*	-3	nt	i	-3%	4
Cc1ccc(NC(=O)COC(=O)c2ccccc2Cl)cc1S(=O)(=O)N(C)C	i	2	-15%	i	-8%	0
CCS(=O)(=O)CCn1c([N+](=O)[O-])cnc1C	i	-86*	-10%	i	-12%	2
O=C(/C=C/c1ccc(Cl)cc1Cl)Nc1cccc(S(=O)(=O)NC2=NCCC2)c1	i	?	?	?	-7%	1
COc1ccccc1C(=O)Nc1ccc(-c2cc(C(F)(F)F)nn2-c2ccccc2)cc1	nt	nt	?	nt	4%	1
O=C(OC(C(=O)N1CCOCC1)c1ccccc1)c1c2c(nc3ccccc13)CCCC2 (stereo not drawn)	i	nt	nt	i	nt	nt
Cc1ccc2c(c1)c1c(c(=O)n(-c3ccccc3C)c(=O)n1Cc1cccc(F)c1)n2C	i	nt	?	?	7%	0
O=C(CNC(=O)c1cccnc1)c1ccc(F)cc1	i	nt	nt	i	nt	nt
O=C(OCC(=O)N1CCCCC1)c1c[nH]c2ccccc12	21µM*	10	?	i	8%	2
O=C(Nc1nc2ccccc2n1CCN1CCOCC1)c1ccccc1	i	-18	0%	i	-1%	2
COC(=O)[C@]12C[C@H](CC(=O)NCc3ccc(OC)c(OC)c3)C(=O)N(CCC3=CCCCC3)C1=C[C@H](C1CCCC1)O[C@@H]2C	nt	nt	nt	nt	nt	-3
COc1cc(/C=C2/NC(=O)N(Cc3ccccc3F)C2=O)cc(OC)c1OC	0.18µM*	-22	-22%	i	0%	7
Cc1cccc(Nc2nnc(-n3nc(C)cc3C)c3ccccc23)c1	i	nt	?	i	-11%	-7
O=C(CCOc1ccccc1)N1CCN(S(=O)(=O)c2ccccc2F)CC1	21µM*	25	-11%	i	9%	1
CC(C)(N[C@@H](Cc1ccccc1)C(=O)NCC(c1ccccc1)c1ccccc1)C(=O)NC1CCCCC1	nt	nt	nt	nt	nt	1
CNC(C#Cc1ccccc1)c1ccccc1C(F)(F)F (stereo not drawn)	nt	nt	nt	nt	nt	-5
CCOc1cc(C2c3c(-c4cc(C)ccc4O)n[nH]c3C(=O)N2CCCOC(C)C)ccc1O (stereo not drawn)	nt	nt	13%	nt	1%	3
CCCCOCCCNC(=O)C[C@H]1C[C@@]2(C(=O)OC)C(=C[C@H](C(C)(C)C)O[C@@H]2C)N(Cc2ccc(Cl)cc2Cl)C1=O	nt	nt	nt	nt	nt	-1
Cc1ccc(Cn2ccc(NC(=O)c3noc4c3CCCCC4)n2)cc1	5.2µM*	-19	-4%	?	1%	1
COc1ccccc1CNC(=O)c1cccc(S(=O)(=O)N2CCN(c3ccc(F)cc3)CC2)c1	i	11	?	i	-5%	-1
Cc1cc(C)n(/N=C/c2ccccc2)c(=O)c1C#N	i	0	-1%	i	-5%	-1
CCOC(=O)[C@]12CCCC=C1N(Cc1ccc(OC)cc1)C(=O)[C@@H]2CC(=O)N1CCN(C(=O)c2ccco2)CC1	nt	nt	nt	nt	nt	-3
O=c1c(C(c2ccc(O)cc2)c2c(O)nc3n(c2=O)CCS3)c(O)nc2n1CCS2	i	-13	9%	i	9%	?
CN(C(=O)c1cc2c(=O)oc3ccccc3c2s1)c1ccc(F)cc1	i	nt	5%[9.27 µM]	i	2%	-2
